Data as given in PubChem BioAssay (NCI).
This is part of a sample that, as a whole, favours compounds with a hit. Of some 79,000 tested, about 15% had one in any assay. The source made the active and inactive calls. Rule as the data show it: active = growth inhibition above about 70%; inactive = the rest.

Columns and labels:
[1] = NCI Yeast Anticancer Drug Screen. Data for the rad52 strain (AID 147);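 also: 0% = growth of vehicle-treated control cultures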; conditions: S. cerevisiae rad52 mutant growth inhibition, hits give high values
How it was run: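 Screen used a yeast mutant impaired in DNA repair. After compound exposure, growth was measured. Values reflect inhibition compared with vehicle-treated cells.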

[2] = NCI Yeast Anticancer Drug Screen. Data for the wt1 strain (AID 149);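 also: 0% = growth of vehicle-treated wt1 cultures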; conditions: S. cerevisiae wt1 strain (SPY 50644) growth inhibition, hits give high values
How it was run: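 Growth inhibition read against vehicle controls after compound exposure of the wt1 yeast strain.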

[3] = NCI Yeast Anticancer Drug Screen. Data for the rad50EPP+ strain (AID 151);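 also: 0% = growth of vehicle-treated control cultures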; conditions: S. cerevisiae rad50 mutant strain, hits give high values
How it was run: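 Exposing the rad50EPP+ strain to each compound, growth was compared with vehicle-only cultures to give inhibition.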

[4] = NCI Yeast Anticancer Drug Screen. Data for the mgt1 strain (AID 153); conditions: S. cerevisiae mgt1 mutant growth inhibition, hits give high values
How it was run: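 Genetically defined yeast (mgt1) treated with compound; inhibition of growth expressed against vehicle-treated controls.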

[5] = NCI Yeast Anticancer Drug Screen. Data for the rad50 strain (AID 155);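 also: 0% = growth of vehicle-only cultures of the same strain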; conditions: S. cerevisiae rad50 strain growth inhibition, hits give high values
How it was run: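 Readout: growth inhibition relative to vehicle-treated cultures. Compound exposure was carried out in a genetically defined yeast strain deficient in DNA damage repair.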

[6] = NCI Yeast Anticancer Drug Screen. Data for the mec2-1 strain (AID 157); conditions: S. cerevisiae mec2-1 strain, hits give high values
How it was run: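 Readout is yeast growth inhibition, normalised to vehicle-treated controls, in the mec2-1 strain exposed to compound.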

[7] = NCI Yeast Anticancer Drug Screen. Data for the rad14 strain (AID 159);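 also: 0% = growth of vehicle-treated control cultures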; conditions: S. cerevisiae rad14 strain growth inhibition, hits give high values
How it was run: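 Growth inhibition vs vehicle controls; genetically altered yeast strain (DNA damage repair defect) treated with test compounds.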

[8] = NCI Yeast Anticancer Drug Screen. Data for the sgs1 mgt1 strain (AID 161);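 also: 0% = growth of cultures given vehicle only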; conditions: S. cerevisiae sgs1 mgt1 strain, hits give high values
How it was run: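 Growth of a repair-deficient yeast mutant was monitored after compound treatment and expressed as inhibition relative to vehicle-treated cultures.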

[9] = NCI Yeast Anticancer Drug Screen. Data for the CLN2oe strain (AID 163);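 also: 0% = growth of vehicle-only control cultures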; conditions: S. cerevisiae CLN2oe strain, hits give high values
How it was run: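 Values reflect how much compound exposure reduced yeast growth, referenced to vehicle-exposed cells. Assay organism is a strain with a defined genetic change affecting cell-cycle control.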

[10] = NCI Yeast Anticancer Drug Screen. Data for the cln2 rad14 strain (AID 165);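 also: 0% = growth equal to vehicle treated cultures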; conditions: S. cerevisiae cln2 rad14 strain, hits give high values
How it was run: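 Relative to vehicle controls, growth inhibition of compound-treated cln2 rad14 yeast was recorded.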

[11] = NCI Yeast Anticancer Drug Screen. Data for the bub3 strain (AID 167); conditions: S. cerevisiae bub3 mutant strain, hits give high values
How it was run: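 Readout: yeast growth inhibition, expressed relative to vehicle-only wells. The test organism is a mutant strain from a panel with lesions in DNA repair or checkpoint genes.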

[12] = NCI Yeast Anticancer Drug Screen. Data for the wt2 strain (AID 169);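 also: 0% = growth of vehicle-treated yeast cultures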; conditions: S. cerevisiae wt2 strain growth inhibition, hits give high values
How it was run: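 Values express reduction in yeast growth under compound treatment, referenced to vehicle-treated cells.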

[13] = NCI Yeast Anticancer Drug Screen. Data for the mlh1 strain (AID 171);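 also: 0% = growth of vehicle-treated control cultures of the same strain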; conditions: S. cerevisiae mlh1 strain growth inhibition, hits give high values
How it was run: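 Steps: expose the defined-mutant yeast strain to compound; expose a parallel culture to vehicle; measure growth; express compound effect as inhibition relative to the vehicle culture.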

[14] = NCI Yeast Anticancer Drug Screen. Data for the sgs1 strain (AID 173);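 also: 0% = growth of vehicle-only control cultures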; conditions: S. cerevisiae sgs1 mutant, hits give high values
How it was run: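 Treat defined-mutant yeast with compound; measure growth; calculate inhibition relative to vehicle-treated cells.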

[15] = NCI Yeast Anticancer Drug Screen. Data for the mlh1 rad18 strain (AID 175); conditions: S. cerevisiae mlh1 rad18 strain growth inhibition, hits give high values
How it was run: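 Test agents were incubated with a yeast strain of defined genotype (DNA damage repair defect). Inhibition of growth was derived by comparison with vehicle-exposed cultures.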

[16] = NCI Yeast Anticancer Drug Screen. Data for the rad18 strain (AID 177); conditions: S. cerevisiae rad18 mutant growth inhibition, hits give high values
How it was run: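 A genetically defined yeast mutant impaired in DNA damage repair was treated with test compounds, then its growth was measured against cultures receiving vehicle alone.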

[17] = at 5.0 µM (retest, dose inferred, filed as 0.5)
[18] = at 50.0 µM (retest, dose inferred, filed as 5.0)

Measured: growth inhibition

O=[N+]([O-])c1cccc2nccc(NCCCO)c12
active: [1]; at 100.0 µM 70% | [5]; [18] 79% | [5]; at 100.0 µM 70% | [7]; at 33.0 µM 75% | [7]; at 100.0 µM 91% | [8]; [18] 85% | [8]; at 50.0 µM 73.8% | [10]; [18] 91% | [14]; at 33.0 µM 79% | [14]; at 100.0 µM 86% | [15]; [18] 91% | [16]; at 3.7 µM 79% | [16]; at 11.0 µM 88% | [16]; at 33.0 µM 93% | [16]; at 100.0 µM 94%
inactive: [1]; at 1.2 µM 18% | [1]; at 3.7 µM 2% | [1]; at 11.0 µM 11% | [1]; at 33.0 µM 40% | [2]; at 1.2 µM 1% | [2]; at 3.7 µM 0% | [2]; at 11.0 µM 5% | [2]; at 33.0 µM 10% | [2]; at 100.0 µM 16% | [3]; at 1.2 µM 14% | [3]; at 3.7 µM 13% | [3]; at 11.0 µM 20% | [3]; at 33.0 µM 27% | [3]; at 100.0 µM 46% | [4]; at 1.2 µM -24% | [4]; at 3.7 µM -9% | [4]; at 11.0 µM -12% | [4]; at 33.0 µM 5% | [4]; at 100.0 µM 26% | [5]; at 1.2 µM -17% | [5]; at 3.7 µM 3% | [5]; [17] 32% | [5]; at 11.0 µM 11% | [5]; at 33.0 µM 40% | [5]; at 50.0 µM 46.3% | [6]; at 1.2 µM -20% | [6]; at 3.7 µM -12% | [6]; [17] 13% | [6]; at 11.0 µM -3% | [6]; at 33.0 µM 23% | [6]; [18] 52% | [6]; at 50.0 µM 57.7% | [6]; at 100.0 µM 68% | [7]; at 1.2 µM -9% | [7]; at 3.7 µM 4% | [7]; at 11.0 µM 34% | [8]; [17] 51% | [9]; at 1.2 µM 11% | [9]; at 3.7 µM 5% | [9]; at 11.0 µM 4% | [9]; at 33.0 µM 2% | [9]; at 100.0 µM 14% | [10]; [17] 15% | [10]; at 50.0 µM 57.9% | [11]; at 1.2 µM -12% | [11]; at 3.7 µM -13% | [11]; [17] 4% | [11]; at 11.0 µM -14% | [11]; at 33.0 µM -18% | [11]; [18] -43% | [11]; at 50.0 µM 10.1% | [11]; at 100.0 µM -9% | [12]; at 1.2 µM -27% | [12]; at 3.7 µM -26% | [12]; at 11.0 µM -19% | [12]; at 33.0 µM -22% | [12]; at 100.0 µM 6% | [13]; at 1.2 µM -26% | [13]; at 3.7 µM -7% | [13]; at 11.0 µM -3% | [13]; at 33.0 µM 5% | [13]; at 100.0 µM 30% | [14]; at 1.2 µM 8% | [14]; at 3.7 µM 38% | [14]; at 11.0 µM 62% | [15]; [17] 24% | [15]; at 50.0 µM 32.9% | [16]; at 1.2 µM 46%

O=C1c2cc([N+](=O)[O-])ccc2-c2cccc(F)c21
inactive: [1]; at 1.2 µM 14% | [1]; at 3.7 µM 31% | [1]; at 11.0 µM 57% | [2]; at 1.2 µM -1% | [2]; at 3.7 µM -2% | [2]; at 11.0 µM 8% | [2]; at 33.0 µM 10% | [2]; at 100.0 µM 20% | [3]; at 1.2 µM 9% | [3]; at 3.7 µM 27% | [3]; at 11.0 µM 49% | [3]; at 33.0 µM 69% | [4]; at 1.2 µM 1% | [4]; at 3.7 µM -5% | [4]; at 11.0 µM 12% | [4]; at 33.0 µM 20% | [4]; at 100.0 µM 28% | [5]; at 1.2 µM 12% | [5]; at 3.7 µM 32% | [5]; [17] 7% | [5]; at 11.0 µM 61% | [5]; [18] 60% | [6]; at 1.2 µM 0% | [6]; at 3.7 µM 3% | [6]; [17] 1% | [6]; at 11.0 µM 13% | [6]; at 33.0 µM 23% | [6]; [18] 7% | [6]; at 50.0 µM 59.7% | [6]; at 100.0 µM 41% | [7]; at 1.2 µM 5% | [7]; at 3.7 µM 11% | [7]; at 11.0 µM 26% | [7]; at 33.0 µM 42% | [7]; at 100.0 µM 61% | [8]; [17] 12% | [8]; [18] 41% | [8]; at 50.0 µM 67.3% | [9]; at 1.2 µM -2% | [9]; at 3.7 µM 0% | [9]; at 11.0 µM 6% | [9]; at 33.0 µM 15% | [9]; at 100.0 µM 22% | [10]; [17] 18% | [10]; [18] 30% | [10]; at 50.0 µM 54.9% | [11]; at 1.2 µM -4% | [11]; at 3.7 µM -7% | [11]; [17] 1% | [11]; at 11.0 µM 8% | [11]; at 33.0 µM 16% | [11]; [18] 8% | [11]; at 50.0 µM 33.1% | [11]; at 100.0 µM 25% | [12]; at 1.2 µM -1% | [12]; at 3.7 µM 3% | [12]; at 11.0 µM 4% | [12]; at 33.0 µM 17% | [12]; at 100.0 µM 46% | [13]; at 1.2 µM -3% | [13]; at 3.7 µM 5% | [13]; at 11.0 µM 13% | [13]; at 33.0 µM 22% | [13]; at 100.0 µM 44% | [14]; at 1.2 µM 3% | [14]; at 3.7 µM 10% | [14]; at 11.0 µM 21% | [14]; at 33.0 µM 34% | [14]; at 100.0 µM 52% | [15]; [17] 9% | [15]; [18] 64% | [16]; at 1.2 µM 45%
active: [1]; at 33.0 µM 82% | [1]; at 100.0 µM 87% | [3]; at 100.0 µM 75% | [5]; at 33.0 µM 84% | [5]; at 50.0 µM 91.9% | [5]; at 100.0 µM 83% | [15]; at 50.0 µM 82.5% | [16]; at 3.7 µM 78% | [16]; at 11.0 µM 90% | [16]; at 33.0 µM 93% | [16]; at 100.0 µM 89%
